LmPK inhibitor: inhibitors of Leishmania mexicana pyruvate kinase; Q27686; purified LmPK, Kinase-Glo ATP luminescence, 1 h; Potency, µM (top dose mostly 57.5 µM), without a hit: at the highest dose activity change, negative = inhibition, hits mostly inhibitors; 290,000 compounds, 0.37% hits; also: potency is read from the fitted curve at half-maximal effect; % is scaled to controls: 0 for no effect and ±100 for the full control effect
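Purified LmPK (0.1 nM) converted ADP (0.1 mM) to ATP with PEP (0.5 mM) in imidazole buffer pH 7.2 with KCl and MgCl2, 1 h at room temperature. ATP was read by Kinase-Glo luminescence; data normalized to uninhibited and no-enzyme controls.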
Shiga toxin inh: blocks Shiga toxin action in Vero cells; Vero cells, Shiga toxin protein synthesis inhibition reporter; inhibition, % at 38.7 µM; 290,000 compounds, 9.2% hits; in the data active = inhibition mostly above about 28%, no sharp cut-off; inactive = mostly below about 43%; also: 0% is about no effect
Sm TGR inh: inhibitors of Schistosoma mansoni thioredoxin glutathione reductase; Q962Y6; purified TGR, DTNB reduction, TNB absorbance 405 nm; Potency, µM (titrated, usually from 114 µM), inactives show at the highest dose activity change, negative = inhibition, actives largely listed as inhibitors; 360,000 compounds, 3% hits; AID 485364; also: potency is read from the fitted curve at half-maximal effect; % is scaled to controls: 0 for no effect and ±100 for the full control effect; nearly all actives have a fitted effect of over 60% in size
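TGR 20 nM + NADPH 100 uM (dispensed conc.), cpd preinc 15 min RT; start with NADPH (500 uM addition) then DTNB (15 mM addition). Kinetic TNB absorbance, 405 nm filter. Four-parameter Hill fit across titration.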
Cycloheximide cs: counter-screen hit for Shiga toxin inhibitors, cycloheximide. cell reporter, cycloheximide protein synthesis inhibition counterscreen. max response, %. 300,000 compounds, 12% hits; in the data active = max response mostly above about 13%, no sharp cut-off; inactive = mostly below about 14%; also: read at 38.3 µM for the half of the compounds with a filed dose; 0% is about no effect
TbPYK inhibitor: inhibitors of Trypanosoma brucei pyruvate kinase; Potency, µM (series often up to 76.8 µM), for inactives: at the highest dose activity, negative = inhibition, hits mostly inhibitors; AID 624173; TbPYK enzyme, Kinase-Glo Plus ATP luminescence, 45 min; 410,000 compounds, 0.12% hits; also: potency is read from the fitted curve at half-maximal effect; % is scaled to controls: 0 for no effect and ±100 for the full control effect; nearly all actives have a fitted effect of over 50% in size
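Readout: single end-point luminescence (Kinase-Glo Plus, 10 min). Reaction conditions were TbPYK/substrate plus 130 uM ADP, 45 min at RT, pH 7.2 TEA buffer. No-enzyme wells served as controls, and data were normalized before concentration-response fitting.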
FBPA Giardia inh: Giardia lamblia aldolase inhibition. AID 2451. 290,000 compounds, 0.71% hits. A8B2U2. Potency, µM (top dose mostly 59.6 µM), for the others: at the highest dose activity, negative = inhibition, usual class: inhibitors. purified Giardia FBPA; also: potency is read from the fitted curve at half-maximal effect; % is scaled to controls: 0 for no effect and ±100 for the full control effect; nearly all actives have a fitted effect of over 55% in size
Target sequence (A8B2U2 whole entry, looked up): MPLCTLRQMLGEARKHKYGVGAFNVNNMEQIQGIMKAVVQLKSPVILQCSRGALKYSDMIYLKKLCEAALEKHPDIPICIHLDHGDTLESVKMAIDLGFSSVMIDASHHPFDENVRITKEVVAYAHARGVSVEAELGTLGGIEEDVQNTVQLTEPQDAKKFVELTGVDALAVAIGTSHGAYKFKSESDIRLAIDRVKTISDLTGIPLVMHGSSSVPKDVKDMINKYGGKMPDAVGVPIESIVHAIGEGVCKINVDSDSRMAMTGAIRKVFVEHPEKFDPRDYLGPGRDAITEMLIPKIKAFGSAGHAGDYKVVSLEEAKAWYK
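Giardia FBPA (40 nM reagent) was preincubated 10 min at RT with compound (up to 57.5 uM final), then substrate plus GAPDH/TPI/NAD/arsenate coupling system with diaphorase/resazurin was added; resorufin fluorescence (525/598 nm) was read after 20 min.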
* = called active by the depositor; i = inactive; ? = inconclusive; · = not tested or not shown; [ ] = another dose, or the depositor's remark. This is one part of a sample in which hits are shown more often than they occur. Unless noted, calls follow the shape of the dose curve; as a rule, active = well fitted curve in the direction sought with a large enough effect; inconclusive = small, poorly fitted or top-dose-only effect, or another doubt; inactive = no such curve, though single readings can be large; an effect the other way counts as inactive or inconclusive.

SMILES	LmPK inhibitor	Shiga toxin inh	Sm TGR inh	Cycloheximide cs	TbPYK inhibitor	FBPA Giardia inh
CCc1nc2c(OCC(=O)C(C)(C)C)cccn2c1N(C)C(=O)Nc1ccccc1OC	·	·	·	·	-5%	·
CCOC(=O)C(=O)N(Nc1ccc(C)cc1)c1ccc(C)cc1	-4%	72*	-10%	16*	3%	-9%
O=C(CN1C(=O)COc2ccc(S(=O)(=O)N3CCCCCC3)cc21)NCCc1ccccc1	·	·	5%	·	-5%	·
Cc1noc(C)c1/C=N/Nc1ccccn1	6%	43	2%	11	-6%	3%
COc1ccc(-c2nc3scc(CCNS(=O)(=O)c4c(C)cc(C)cc4C)n3n2)cc1OC	·	·	4%	·	-2%	·
Cc1ccc(CNc2nc3ccccc3n3nnnc23)cc1	-6%	-46	4%	23	-3%	-1%
O=C(Cn1c(=O)nc(-c2ccccc2)c2cc(Cl)ccc21)N1CCN(c2ccc(F)cc2)CC1	·	·	0%	·	-3%	·
NC1=NC[C@@H](CC2CCCCC2)N1CCc1cc(C(F)(F)F)cc(C(F)(F)F)c1	·	·	·	·	3%	·
COc1cccc(CNc2nc3nc(C)c(Cl)c(C)n3n2)c1	-3%	48*	-3%	35*	-12%	0%
O=C(Nc1ccc2c(c1)OCCO2)C1CC1c1ccccc1 (centres undefined)	0%	94*	-16%	65*	-3%	-5%
C/C(CC(=O)Nc1cccc(Cl)c1Cl)=N\NC(=O)c1ccccc1Br	4%	11	-5%	12	-10%	-9%
O=C(c1ccco1)N1CCN(C(=O)c2cccc3c2C(=O)N(C2CCCCC2)C3)CC1	3%	8	50µM*	4	-8%	-5%
CCCCC1=CC2=C(c3ccco3)C(=O)C(C)(OC(=O)c3ccc(OC)cc3)C(=O)C2=CN1CC(C)C (centres undefined)	-2%[11.5 µM]	24	14µM*	14	-3%	?
O=C(Nc1ccc(NC(=S)NC(=O)c2cccs2)cc1)c1ccccc1	1%	-2	14%	11	4%	-11%
O=C(Cn1c2ncccc2c(=O)n1-c1ccccc1)Nc1cccc(C(F)(F)F)c1	·	·	5%	·	-2%	·
Cc1ccc(O)c(C=Nc2ccc3[nH]ncc3c2)c1	-10%	-6	0%	-1	-10%	-24%
CC(=NCCO)c1c(O)n(C2CCCCC2)c(=O)[nH]c1=O	-3%	36	5%	22	29%	6%
CCOC(=O)c1sc(NC(=O)/C=C/c2c(F)cccc2Cl)nc1C	-2%	-7	-9%	40*	2%	5%
Cc1nc(SCC(=O)OC(C)(C)C)c2c3c(sc2n1)CCCC3	·	·	1%	·	2%	·
CCOC(=O)c1cc(-c2ccc(OC)cc2)n(CCC(=O)Nc2nc3ccc(OCC)cc3s2)c1C	·	·	12%	·	-5%	·
COc1ccc(CCNC(=O)Cn2cc(C(=O)c3ccc(Cl)cc3)c(=O)c3ccc(C)nc32)cc1OC	·	·	8%	·	2%	·
COc1cc(/C=N/NC(=O)c2nc(C)cc(C)n2)ccc1O	-4%	48	-5%	17*	-11%	-4%
Cc1ccc(CNC(=O)Cn2ncn3cccc3c2=O)cc1	-15%	23*	5%	21*	3%	-1%
O=C(Nc1ccc(Cl)cc1)Nc1ccccc1Sc1ncc([N+](=O)[O-])s1	3%	63*	4.5µM*	34*	-28%	-19%
Cc1cccc(-n2ncc(C(=O)NCc3ccco3)c2C2CCN(C(=O)OC(C)(C)C)CC2)c1	·	·	-6%	·	6%[15.4 µM]	·
SMILES	LmPK inhibitor	Shiga toxin inh	Sm TGR inh	Cycloheximide cs	TbPYK inhibitor	FBPA Giardia inh
CCOc1ccc(NC(=S)NC(=O)c2ccco2)cc1	-7%	85*	13µM*	62*	-4%	-23%
CCOc1ncccc1C(=O)OCC(=O)c1cc(C)n(Cc2ccco2)c1C	-2%	67*	-28%[11.4 µM]	27*	-5%	-6%
O=C(O)COn1c(-c2ccccc2)nc2ccc(Cl)cc21	-8%	40	·	22*	-1%	-17%
CCc1ccccc1NC(=O)c1nn(-c2ccc(C)cc2)c(=O)c2c1c1ccccc1n2C	·	·	6%	·	-6%	·
COc1ccc(C(=O)Nc2nc3ccc(S(C)(=O)=O)cc3s2)cc1	3%	9	-2%	7	-7%	1%
COc1ccccc1CNC(=O)c1ccc(N2Cc3cccc(OC)c3Oc3ncccc32)s1	·	·	5%	·	-6%	·
CCSc1oc(-c2cccs2)nc1S(=O)(=O)c1ccc(Br)cc1	·	·	-14%	·	1%	·
CCc1ccccc1NC(=O)CCCSc1nc2ccccc2s1	4%	13	-8%	12*	-15%	2%
COc1ccc(N=C2NC(=O)/C(=C/C=C/c3ccccc3)S2)cc1	-4%	-7	-6%	-2	1%	1%
Cc1ccnc(NC(=O)C23CC4CC(CC(C4)C2)C3)c1	0%	27	4%	12*	4%	-2%
O=C(NCc1ccccc1)c1c[nH]c2ccc(S(=O)(=O)Nc3ccc4c(c3)OCCO4)cc2c1=O	7%	49*	-16%	12	-10%	-5%
Cc1ccnc(NC(=O)c2cccc([N+](=O)[O-])c2C)c1	0%	51	3%	16	-7%	1%
COc1cccc(Cn2cnc3c2c(=O)n(C)c(=O)n3C)c1	·	·	5%	·	1%	·
CCCOC1CCCN(C(=O)CCc2nnc(CCCCc3ccccc3)o2)C1 (centres undefined)	3%	41*	-15%	34*	6%	1%
COc1ccc(C(=O)/C=C(\C)Nc2ccc3c(c2)OCO3)cc1	-2%	i	-4%	49*	-6%	·
O=C(O)c1cccc2c1C(=O)c1ccc(N3CCN(Cc4ccc5c(c4)OCO5)CC3)cc1S2(=O)=O	·	·	·	·	1%	·
NC(=O)N/N=C/c1cn(-c2ccccc2)nc1-c1cccs1	-22%	51*	-4%	36*	-4%	-3%
CCc1nnc(NC(=O)Cc2cc(OC)c(OC)c(OC)c2)s1	5%	9	-2%	-3	-13%	1%
CC(=O)c1cccc(NC(=O)c2cnn(-c3cccc(C)c3)c2-n2cccc2)c1	·	·	7%	·	13%[15.4 µM]	·
COc1cc(CN2CCC(n3nccc3NC(=O)C3CC3)CC2)cc(OC)c1	3%	-14	3%	-2	2%	-5%
S=C(NCc1cccs1)Nc1cccc(Cl)c1Cl	4%	45*	?	29*	-2%	-6%
Cc1ccsc1/C=N/NC(=S)NCc1ccccc1	-4%	13	8%	21	-6%	16%
COc1cccc(NS(=O)(=O)c2cc(-c3cnc(C4CC4)o3)ccc2C)c1	·	·	3%	·	4%	·
COc1ccc(CC(=O)Nc2nc3ccc(F)cc3s2)cc1S(=O)(=O)N1CCOCC1	2%	70*	0%	40*	-11%	10%
Cn1cc(Br)c(C(=O)Nc2c(F)c(F)c(F)c(F)c2F)n1	-5%	-4	-2%	-4	-10%	-1%
Cc1cc(Br)ccc1NC(=O)CNC(=O)Cn1ncc(Cl)c(Cl)c1=O	0%	-6	1.4µM*	0	6%	-4%

From PubChem
